Most compounds without a hit are left out; they make up all but 1.3% or so of the library.
AmpC inh detg – inhibitors of E. coli AmpC beta-lactamase with detergent. Potency, µM (highest dose often 114 µM), hits mostly inhibitors. P00811. AmpC hydrolysis of nitrocefin, absorbance 480 nm, 0.01% Triton. 370,000 tested, 0.041% active; further: nearly all actives have a fitted effect of over 25% in size
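20 mM phosphate pH 7.0 + 0.01% (detergent screen) or 0.0001% Triton X-100; 5.3 nM AmpC reagent; cpd preinc 15 min RT; nitrocefin (800 uM stock) to start; A480 q20 s × 4 min; Activity was normalised to no-enzyme and no-compound control wells.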
LmPK inh – LmPK (Leishmania mexicana) enzyme inhibition; Q27686; purified LmPK, Kinase-Glo ATP luminescence, 1 h; Potency, µM (series often up to 57.5 µM), most hits filed as inhibitors; 290,000 tested, 0.37% active; AID 1721
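Kinase-Glo luminescence read after 1 h RT reaction of 0.1 nM LmPK with 0.5 mM PEP and 0.1 mM ADP. Activity scaled between uninhibited and enzyme-free controls.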
AmpC no deterg – AmpC beta-lactamase inhibition without detergent; Potency, µM (titrated, usually from 57.1 µM), most hits filed as inhibitors; AID 485341; P00811; AmpC nitrocefin hydrolysis, absorbance 480 nm, 0.0001% Triton; 330,000 tested, 0.52% active; further: nearly all actives have a fitted effect of over 20% in size
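20 mM phosphate pH 7.0 + 0.01% (detergent screen) or 0.0001% Triton X-100; 5.3 nM AmpC reagent; cpd preinc 15 min RT; nitrocefin (800 uM stock) to start; A480 q20 s × 4 min; Activity was normalised to no-enzyme and no-compound control wells.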
AMA1 RON2 block – AMA1-RON2 (P. falciparum) interaction inhibition. AlphaScreen AMA1-biotinylated RON2 peptide binding. Potency, µM (titrated, usually from 58.2 µM), usual class: inhibitors. 360,000 tested, 0.2% active. AID 720542; further: nearly all actives have a fitted effect of over 45% in size
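AMA1 (3D7) with his tag at 25 nM final met compounds first, then biotinylated RON2 peptide at 25 nM; detection used donor plus acceptor beads, 10 µg/mL apiece, read by AlphaScreen after 30 min at room temperature.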
Giardia FBPA inh – inhibitors of Giardia lamblia fructose-1,6-bisphosphate aldolase; purified Giardia FBPA; 290,000 tested, 0.71% active; Potency, µM (titrated, usually from 59.6 µM), actives largely listed as inhibitors; A8B2U2; AID 2451; further: nearly all actives have a fitted effect of over 55% in size
Target sequence (A8B2U2 whole entry, looked up): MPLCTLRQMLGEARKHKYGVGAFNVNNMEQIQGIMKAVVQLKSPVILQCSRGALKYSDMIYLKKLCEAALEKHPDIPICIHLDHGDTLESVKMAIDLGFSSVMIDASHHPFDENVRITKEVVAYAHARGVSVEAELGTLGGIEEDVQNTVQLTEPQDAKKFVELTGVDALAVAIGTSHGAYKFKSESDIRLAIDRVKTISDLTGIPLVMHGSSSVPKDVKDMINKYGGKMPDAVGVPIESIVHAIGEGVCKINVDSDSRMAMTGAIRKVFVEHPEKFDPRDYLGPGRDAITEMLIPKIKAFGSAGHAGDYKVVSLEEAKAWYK
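Giardia FBPA (40 nM reagent) was preincubated 10 min at RT with compound (up to 57.5 uM final), then substrate plus GAPDH/TPI/NAD/arsenate coupling system with diaphorase/resazurin was added; resorufin fluorescence (525/598 nm) was read after 20 min.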
Hits are given with their value. The call rests on the fitted dose curve; in most records, active means well fitted curve in the direction sought with a large enough effect; inconclusive means small, poorly fitted or top-dose-only effect, or another doubt; inactive means no such curve, though single readings can be large; an effect the other way counts as inactive or inconclusive.

How did Cn1c(=O)[nH]c(=O)c2c1nc([N+](=O)[O-])n2Cc1ccccc1 do in these assays?
AmpC inh detg: inactive; LmPK inh: inactive; AmpC no deterg: inactive; AMA1 RON2 block: inactive; Giardia FBPA inh: 14µM

Results for CC(C)Cc1ccc([C@@H](C)C(=O)NS(C)(=O)=O)cc1 ?
Giardia FBPA inh: inactive

How did CNCc1ccccc1Sc1cccc(O)c1 do in these assays?
AmpC inh detg: inactive; LmPK inh: inactive; AmpC no deterg: inactive; AMA1 RON2 block: inactive; Giardia FBPA inh: inactive

What do the screens show for `CC(C)(C)NC(=S)N/N=C\c1ccc(-c2ccc([N+](=O)[O-])cc2)o1`?
AmpC inh detg: inactive; LmPK inh: inactive; AmpC no deterg: inconclusive; AMA1 RON2 block: inactive; Giardia FBPA inh: inconclusive

How did C=CCN(c1ccccc1OC)S(=O)(=O)c1cccc(C(=O)OCC(=O)c2c[nH]c3ccccc23)c1 do in these assays?
AmpC inh detg: inactive; LmPK inh: inactive; AmpC no deterg: inactive; AMA1 RON2 block: inactive; Giardia FBPA inh: inactive

Results for Cc1ccccc1NC(=O)c1c(C)[nH]c(=S)c(C#N)c1-c1ccco1 ?
AmpC inh detg: inactive; LmPK inh: inactive; AmpC no deterg: inactive; AMA1 RON2 block: inactive; Giardia FBPA inh: inactive

Results for CCOC(=O)Cc1ccc(Nc2nc3cc(-c4ccccc4C)sc3c(=O)n2C)cc1 ?
AMA1 RON2 block: inactive

Results for O=c1c2oc3ccccc3c2ncn1Cc1ccc(Br)cc1 ?
AmpC inh detg: inactive

What do the screens show for `Cc1nnc(NC(=O)CN2CCN(Cc3c(Cl)cccc3Cl)CC2)s1`?
AmpC inh detg: inconclusive; LmPK inh: inactive; AmpC no deterg: inactive; AMA1 RON2 block: inactive; Giardia FBPA inh: inactive

Results for Cc1cc(C)c(NC(=S)NCC2CCN(C(C)c3ccccc3)C2)c(C)c1 (configuration not stated) ?
AmpC inh detg: inactive; LmPK inh: inactive; AmpC no deterg: inactive; AMA1 RON2 block: inactive; Giardia FBPA inh: 2µM

How did O=C1OCC2OC(O)C(O)C(O)C2OC(=O)c2cc(O)c(O)c(O)c2-c2c(O)c(O)c3oc(=O)c4c(c(O)c(O)c5oc(=O)c2c3c54)-c2c1cc(O)c(O)c2O (configuration not stated) do in these assays?
AmpC inh detg: inactive; LmPK inh: inactive; AmpC no deterg: inactive; Giardia FBPA inh: 3.97µM

What do the screens show for `COc1ccc(NC(=O)N(C)[C@H]2C[C@H]3c4[nH]c5ccc(-c6cccc(C)c6)cc5c4CCN3C[C@H]2[C@H](C)O)cc1`?
AMA1 RON2 block: inactive

Results for CN(C)c1ccc(/C=N/NC(=O)c2ccccn2)cc1 ?
AmpC inh detg: inactive; LmPK inh: 12.6µM; AmpC no deterg: inactive; AMA1 RON2 block: inactive; Giardia FBPA inh: inactive

How did O=C(COC(=O)/C=C/c1cccc(C(F)(F)F)c1)NCc1ccccc1 do in these assays?
AmpC inh detg: inactive; LmPK inh: inactive; AmpC no deterg: 7.9µM; AMA1 RON2 block: inactive; Giardia FBPA inh: inactive

Results for Cc1ccc(C)c(S(=O)(=O)Nc2cc(SCC(=O)O)c(O)c3ccccc23)c1 ?
AmpC inh detg: inconclusive; LmPK inh: 14.1µM; AmpC no deterg: inactive; AMA1 RON2 block: inactive; Giardia FBPA inh: 2.23µM

Results for O=C1/C(=C/c2ccc(O)c(O)c2)SC(=S)N1Nc1ccccc1 ?
AmpC inh detg: inactive; LmPK inh: inactive; AmpC no deterg: 25.1µM; AMA1 RON2 block: inconclusive; Giardia FBPA inh: inconclusive

Results for O=C(COC(=O)c1cnccn1)NCCc1ccc(Cl)cc1 ?
AmpC inh detg: inactive; AmpC no deterg: inactive; AMA1 RON2 block: inactive

Bioassay records as filed in PubChem.
